Measurements published in PubChem BioAssay AID1621 (Southern Research Specialized Biocontainment Screening …, 2009).
Screen size: about 290,000 compounds; about 60 (0.02%) were called active. About 1% were inconclusive and are not listed. No rule for the calls is given here. The list is a sample of the results. Results with a measured potency or affinity are listed apart.

Assay: inhibition of WNV-induced cytopathic effect – cell-based, CPE readout (AID 1621)
Conditions: West Nile virus-infected cells, at 10 µM, active compounds read high

CPE inhibition, inactive:
Cc1ccc2nc(-c3ccc(NC(=O)CCN4C(=O)c5ccccc5C4=O)cc3)sc2c1 -0.32%
O=C(COc1ccc([N+](=O)[O-])cc1)N(Cc1ccccc1)Cc1ccccc1 -0.78%
COC(=O)c1c(NC(=O)C(C)C)sc2c1C(C(=O)OC)CC2 (configuration not stated) 1.21%
COC(=O)c1c(NC(=O)C(C)(C)C)sc2c1C(C(=O)OC)CC2 (configuration not stated) -0.06%
CC1=C(C(=O)N2CCCC(CCC(=O)NCc3ccccc3F)C2)OCCO1 (configuration not stated) -0.63%
COc1ccc(C2c3ccc4ccccc4c3Oc3ncn(CCO)c(=N)c32)cc1OC (configuration not stated) 57.3%
COc1ccc(C2c3ccc4ccccc4c3Oc3ncn(CCCO)c(=N)c32)cc1 (configuration not stated) -1.98%
COc1ccc(C2c3c(ncn(CCCN4CCOCC4)c3=N)Oc3ccc4ccccc4c32)cc1OC (configuration not stated) -1.6%
COc1ccc(C2c3c(ncn(CCN4CCOCC4)c3=N)Oc3ccc4ccccc4c32)cc1OC (configuration not stated) -1.66%
N=c1c2c(ncn1CCN1CCOCC1)Oc1ccc3ccccc3c1C2c1ccccc1 (configuration not stated) 2.66%
COc1ccc(C2c3ccc4ccccc4c3Oc3ncn(CCN4CCOCC4)c(=N)c32)cc1 (configuration not stated) -0.91%
Cc1nc2nc(CCc3ccccc3)nn2c(C)c1Cl 0.45%
CN(Cc1ccon1)C(=O)CCc1nnc(Cc2ccc(-c3ccccc3)cc2)o1 -0.95%
Cc1cccc(-n2c(C)cc(C)c(C#N)c2=O)c1 0.53%
O=C(NNc1ccccc1[N+](=O)[O-])Nc1ccc(F)cc1F -0.58%
O=C(CCc1nc2ccccc2s1)OCc1ccccc1F -0.14%
O=c1c2c(-c3cccc([N+](=O)[O-])c3)ccnc2[nH]n1-c1ccccc1 0%
COCCn1c(N)c(N(Cc2ccccc2)C(=O)Cc2c(Cl)cccc2Cl)c(=O)[nH]c1=O -0.15%
O=C(CSc1nc2ccccc2c(=O)n1-c1ccc(F)cc1)Nc1ccc(N2CCOCC2)cc1 -1.03%
Cc1ccc(-n2c(SCC(=O)Nc3ccc(N4CCOCC4)cc3)nc3ccccc3c2=O)cc1 12.4%
C=CCn1c(SCC(=O)Nc2ccc3c(c2)CCC3)nc2ccccc2c1=O -0.68%
CCCCn1c(SCC(=O)Nc2ccc3c(c2)CCC3)nc2ccccc2c1=O -0.76%
O=C(CSc1nc2ccccc2c(=O)n1-c1ccc(F)cc1)Nc1ccc(C(=O)O)cc1 0.03%
COc1cccc(-n2c(SCC(=O)Nc3ccc4c(c3)CCC4)nc3ccccc3c2=O)c1 2.86%
O=C(Nc1ccccc1)C1CC(O)CN1S(=O)(=O)c1ccc([N+](=O)[O-])cc1 (configuration not stated) 0.17%
Cc1ccc(-c2oc3ccccc3c(=O)c2OCC(=O)O)cc1 0.23%
COc1cc(NC(=O)COC(=O)CCc2cc(OC)c(OC)c(OC)c2)cc(OC)c1 1.02%
CCCCN(CC)CCNC(=O)c1cc2c(=O)n(CC)c3ccccc3c2s1 -1.08%
COCCNC(=O)c1cc2sc3ccccc3c2s1 -0.09%
CCN(CC)CCCNC(=O)c1cc2c(=O)n(CC)c3ccccc3c2s1 1.54%
COCCN(CCOC)C(=O)c1cc2sc3ccccc3c2s1 -0.78%
CN(C)CCCNC(=O)c1ccccn1 0.08%
CCN(CC)C(=O)c1cc2sc3ccccc3c2s1 -0.37%
O=C(COc1ccc(S(=O)(=O)N2CCc3ccccc32)cc1Cl)NCc1ccccn1 -0.17%
CCOc1ccc(NC(=O)C(C)O)c(NS(=O)(=O)c2ccc(CCNC(C)=O)cc2)c1 (configuration not stated) -0.27%
O=C(CNS(=O)(=O)c1ccccc1)OCC(=O)c1ccc(Br)cc1 -0.68%
CCOC(=O)C1C(=O)CC(C)(O)C(C(=O)OCC)C1c1ccc(NC(C)=O)cc1 (configuration not stated) 0%
O=C1CSC(c2cn(-c3ccccc3)nc2-c2ccccc2)N1Cc1ccco1 (configuration not stated) -0.03%
O=C(NC1CCS(=O)(=O)C1)c1sc2ccccc2c1Cl (configuration not stated) 1.04%
CCCC1CCC(C(=O)Nn2cnc3ccccc3c2=O)CC1 (configuration not stated) 0.33%
Cc1[nH]c(=O)c(C#N)c(C)c1CCC(=O)NCc1ccc(Cl)cc1 0.96%
Cc1nc(Cl)sc1C(=O)NC(C)c1ccc(Cl)cc1 (configuration not stated) -0.9%
O=C1CN(C(=O)c2ccc(Cl)nc2)c2ccccc2N1 0.17%
CC(C)(C)c1ccc(NC(=O)CSc2nnc(-c3n[nH]c4ccccc34)o2)cc1 0.07%
Cc1cc(C)c2nc(N3CCCC(C(=O)NCCCN4CCOCC4)C3)sc2c1 (configuration not stated) -0.13%
Cc1cc(C)c2nc(N3CCCC(C(=O)NCCN4CCOCC4)C3)sc2c1 (configuration not stated) -0.73%
COC(=O)c1ccccc1NC(=S)N(Cc1ccc2c(c1)OCO2)Cc1cc2cc(C)ccc2[nH]c1=O 0.29%
Cc1[nH]c(C(=O)O)c(C)c1C(=O)OC(C)C 0.13%
CC(C(=O)NC(C)(C)C)N1C(=O)c2cccc3cccc(c23)C1=O (configuration not stated) -0.58%
CN(C)CCNC(=O)c1c(NC(=O)c2ccccc2)sc2c1CCCC2 2.53%
NCCNC(=O)c1c(NC(=O)c2ccccc2)sc2c1CCCC2 -0.62%
CCc1cccc(NC(=O)C2CCCN2S(=O)(=O)c2cccc3cccnc23)c1 (configuration not stated) -0.25%
O=C(NC1CC1)c1cc2c(s1)-c1ccccc1OC2 1.08%
O=C(NCCCN1CCOCC1)c1cc2c(s1)-c1ccccc1OC2 0.21%
Cc1cccc2c1-c1sc(C(=O)NCCCN3CCc4ccccc4C3)cc1CO2 -0.65%
Cc1cccc2c1-c1sc(C(=O)NCCCN3CCC(C)CC3)cc1CO2 1.03%
O=C(NCc1cccs1)c1cc2c(s1)-c1ccccc1OC2 0.12%
CCCN1CCN(CCCNC(=O)c2cc3c(s2)-c2c(C)cccc2OC3)CC1 -0.21%
Cc1cccc2c1-c1sc(C(=O)NCCCN3CCCC(C)C3)cc1CO2 (configuration not stated) -0.27%
CCN1CCN(CCCNC(=O)c2cc3c(s2)-c2ccccc2OC3)CC1 35.2%
CC1(C)SC2c3ccccc3C(=O)N2[C@@H]1C(=O)O (some centres not stated) 1.57%
COc1ccc(C2/C=C\CN(C(=O)OCc3ccccc3)CC(=O)N2Cc2ccc(F)cc2)cc1 (configuration not stated) -0.53%
O=c1c2ccccc2cnn1Cc1cccc(Br)c1 0%
COc1ccc(-c2noc(N3CCCC(C(=O)Nc4cc(F)ccc4F)C3)n2)cc1 (configuration not stated) -0.21%
CCSc1nnc(Nc2ccccc2)s1 0.4%
C/C(=N\NC(=O)c1nn(C)c(C)c1Br)c1ccc(NC(=O)c2ccc(C)s2)cc1 -0.9%
Cc1ccc(S(=O)(=O)NC(C)CCc2ccccc2)cc1 (configuration not stated) -1.02%
COc1cc2ccccc2cc1C(=O)NC(=S)Nc1nnn(C)n1 0.33%
Cc1sc(/C=C2\C(=O)ON=C2c2ccccc2)cc1Br 0.35%
CC(C)NC(=O)c1ccc(-c2ccc(Cl)c(C(F)(F)F)c2)o1 -0.86%
CCOC(=O)C1C(c2cccs2)NC(=O)N(C)C1(O)C(F)(F)F (configuration not stated) -0.41%
COCCNC(=O)c1onc(CSc2cc(C)cc(C)c2)c1C(=O)NCCOC 0.39%
CCCCNC(=O)c1onc(CSc2cc(C)cc(C)c2)c1C(=O)NCCCC -0.6%
O=C(CC(=O)Nc1ccccc1C(=O)O)NNC(=O)Cc1ccccc1 -0.29%
CN(C)C(=O)N1CCN(c2nc(-c3ccccc3)cs2)CC1 -0.36%
O=C(CCCl)N1CCN(c2nc(-c3ccccc3)cs2)CC1 1.96%
CCCNc1c(NC(=O)c2cccs2)c(=O)oc2ccccc12 -0.26%
Cc1ccc(NC(=O)C(C)N2C(=O)c3ccccc3C2=O)cc1C (configuration not stated) 0.2%
CCOC(=O)CN1C(=O)N[C@@H](c2cccc(C(F)(F)F)c2)[C@H](C(C)=O)[C@H]1C -0.43%
CCN(CC)CCC(c1ccc(N(C)C)cc1)c1c(OC)cc(OC)c2c(-c3ccccc3)cc(=O)oc12 (configuration not stated) -0.46%
CCN(CC)CCC(c1cc(OC)c(OC)c(OC)c1)c1c(OC)cc(OC)c2c(C)cc(=O)oc12 (configuration not stated) -0.13%
CONC(=O)Nc1ccccc1[N+](=O)[O-] 0.1%
CCCC(=O)Nc1c(C(=O)OCC)[nH]c2ccccc12 0%
CCOC(=O)c1[nH]c2ccccc2c1NC(=O)C(C)(C)C 0.96%
Cc1ccc(Sc2c(C)nn(C(=O)c3cccc(S(=O)(=O)N4CCOCC4)c3)c2C)cc1 0.04%
O=C(Nc1ccc(S(=O)(=O)Nc2nccs2)cc1)c1ccc(=O)[nH]c1 -0.06%
CCOc1ccc(NC(=O)c2c(NC(=O)CN3CCCC3)sc3c2CCC3)cc1 -0.99%
CN1CCN(CC(=O)Nc2sc3c(c2C(=O)Nc2ccccc2)CCCC3)CC1 1.23%
CCOC(=O)c1c(N)c2cc([N+](=O)[O-])ccc2n1C 0.7%
COCC(C)n1c(SCc2cc(C(=O)OC)c(C)o2)nc2ccccc2c1=O (configuration not stated) -0.56%
CC(=O)c1ccc(N2CCN(c3ccc(S(=O)(=O)NCCN(C)C)cc3[N+](=O)[O-])CC2)cc1 -0.21%
CC(=O)c1ccc(N2CCN(c3ccc(S(=O)(=O)NCCCN(C)C)cc3[N+](=O)[O-])CC2)cc1 -2.19%
